PLK1 PBD block – qHTS for Inhibitors of PLK1-PDB (polo-like kinase 1 - polo-box domain): Primary Screen. Serine/threonine-protein kinase PLK1 (Homo sapiens), P53350. Plk1 PBD binding of FITC phosphopeptide, fluorescence polarization. Potency, µM, hits mostly inhibitors. 2.8% of 360,000 active. AID 720504, 2013; further: series mostly up to about 57 µM; nearly all actives have a fitted effect of over 65% in size
JMJD2A Tudor – qHTS Assay for Inhibitors of JMJD2A-Tudor Domain. Potency, µM (series often up to 114 µM), usual class: inhibitors. AlphaScreen JMJD2A-Tudor / H3K4me3 peptide binding. 4.4% of 390,000 active. AID 504339, 2011; further: nearly all actives have a fitted effect of over 50% in size
ALOX12 inh – Primary qHTS assay for inhibitors of human arachidonate 12S-lipoxygenase (ALOX12): Round 2 | purified 12hLO, xylenol orange hydroperoxide absorbance | Polyunsaturated fatty acid lipoxygenase ALOX12 (Homo sapiens), P18054 | Potency, µM (series often up to 108 µM), usual class: inhibitors | 1.1% of 580,000 active | AID 1671190, 2021
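Purified human 12hLO at 150 nM in 25 mM Hepes, 0.01% Triton X-100, pH 7.0, preincubated 15 min at room temperature with compound. Reaction started with 40 uM arachidonic acid, 30 min at room temperature. Hydroperoxide measured by Fe-xylenol orange, 573/405 nm absorbance ratio.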
BAZ2B inh – qHTS Assay for Inhibitors of BAZ2B; Potency, µM (titrated, usually from 114 µM), most hits filed as inhibitors; 4.4% of 360,000 active; AlphaScreen BAZ2B-H3K14Ac peptide displacement; Bromodomain adjacent to zinc finger domain protein 2B (Homo sapiens), Q9UIF8; AID 504333, 2011; further: nearly all actives have a fitted effect of over 60% in size
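Compounds, titrated to a top concentration of 110 uM, were incubated 30 min at room temperature with preformed BAZ2B/acetyl-K14 H3 peptide complex (50 nM each). Proximity signal was measured by AlphaScreen after 20 min with beads.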
HP1b chromo inh – HTS for Inhibitors of HP1-beta Chromodomain Interactions with Methylated Histone Tails | Potency, µM (top dose mostly 114 µM), usual class: inhibitors | 0.56% of 390,000 active | AlphaScreen HP1-beta / biotin-H3K9me3 peptide binding; further: nearly all actives have a fitted effect of over 70% in size
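Compound inhibition of the preformed complex between 50 nM HP1-beta and 50 nM biotinylated H3K9me3 peptide was read by AlphaScreen. Buffer was PBS pH 7.4 with 0.01% Tween-20. Incubations ran 30 min at room temperature, with 10 ug/mL donor/acceptor beads.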
G9a block – qHTS Assay for Inhibitors of Histone Lysine Methyltransferase G9a; Histone-lysine N-methyltransferase EHMT2 (Homo sapiens), Q96KQ7; G9a H3K9 monomethylation, AlphaScreen, 2 h; Potency, µM (top dose mostly 102 µM), usual class: inhibitors; 8.8% of 350,000 active; AID 504332, 2011; further: nearly all actives have a fitted effect of over 75% in size
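Quantitative HTS format: methyltransferase activity on a biotin-tagged H3K9 peptide is measured by AlphaScreen, using a rabbit anti-monomethyl-H3K9 antibody with streptavidin donor and anti-IgG acceptor beads. Final levels are 20 nM enzyme, 500 nM peptide, 20 uM SAM; 2 h RT.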
Hits are given with their value; i = inactive; ? = inconclusive; nt = no result shown; ! = not confirmed by another sample; [ ] = dose if it differs, or a comment. Rows were chosen to be rich in hits. Some 9% of all compounds tested hit in one or more screens of this group. The call rests on the fitted dose curve; in most records, active means well fitted curve in the direction sought with a large enough effect; inconclusive means small, poorly fitted or top-dose-only effect, or another doubt; inactive means no such curve, though single readings can be large; an effect the other way counts as inactive or inconclusive.

SMILES	PLK1 PBD block	JMJD2A Tudor	ALOX12 inh	BAZ2B inh	HP1b chromo inh	G9a block
Brc1cc2c(cc1/C=N/Nc1nc(N3CCCC3)nc(N3CCOCC3)n1)OCO2	i	i	i	i	i	15.8µM
CCN1C(=O)c2cccc3c(S(=O)(=O)N(C(=O)c4ccncc4)c4ccc(OC)cc4)ccc1c23	i	i	i	i	i	i
COc1cc(NC(=O)CCn2cnc3onc(-c4ccccc4Cl)c3c2=O)cc(OC)c1	nt	nt	i	nt	nt	nt
Cc1nc2ccccn2c1C(=O)NNC(=O)Nc1ccccc1	i	i	i	i	i	50.1µM
Cc1nnsc1-c1c(C(=O)O)c(C)nn1-c1ccc(OC(F)(F)F)cc1	i	i	i	i	i	nt
COc1ccccc1NC(=O)COC(=O)Cn1c(C)csc1=O	i	nt	i	nt	nt	nt
O=[N+]([O-])c1cccc(-c2nnc3ccc4ccccc4n23)c1	i	?	i	?	i	14µM
Cc1cc(C)n2[nH]c(=O)c(N=Nc3cccc(C(F)(F)F)c3)c2n1	i	?	i	i	i	i[12.7 µM]
Cc1ccc2c(cnn2C(=O)CCC(=O)NCc2cccc(Cl)c2)c1	?	i	i	i	i	44.7µM
CCS(=O)(=O)CCSc1nc2ccccc2o1	i	i	i	i	i	i
COc1ccc(S(=O)(=O)N2CCOCC2)cc1C(=O)Nc1ccc(N2CCCCCC2)cc1	i	10µM	i	nt	?	nt
Cc1cc2c(cc1S(=O)(=O)CCC(=O)N(C)Cc1ccccc1)OCC(=O)N2	i	20µM!	i	12.6µM!	?	11.2µM
COc1ccccc1/C=C/C(=O)NC(=S)NC(C)C	i	i	25.1µM	i	i	i
C=CCOc1cccn2c(N(C)C(=O)c3ccccc3F)c(CC)nc12	i	nt	nt	nt	nt	nt
Cc1c(C(=O)OCCOC(C)C)[nH]c2c1C(=O)CC(c1ccco1)C2 (stereo unspecified)	i	?	nt	50µM	i	45µM
S=C(NCCSc1ccc(Cl)cc1)Nc1ccc(Nc2ccccc2)cc1	nt	nt	35.5µM	nt	nt	nt
CCN(CC)CCN1C(=O)C(=O)/C(=C(/O)c2c(C)[nH]c(C(=O)OC)c2C)C1c1cccc(OC)c1 (stereo unspecified)	i	?	i	?	i	?
O=C(NCc1ccncc1)C(=O)NCC1OCCCN1S(=O)(=O)c1cc(F)ccc1F (stereo unspecified)	i	i	i	i	i	i
COc1cc(NC(=O)c2oc3c(c2C)-c2nn(Cc4cccc(Cl)c4)cc2CC3)cc(OC)c1	nt	i	?	i	i	i
CCc1c(C)nc(SCC(=O)N2CCN(c3ccccc3)CC2)[nH]c1=O	i	i	i	i	i	i
CC(C)CNC(=O)c1ccc(Cl)c(N)c1	nt	nt	nt	i	nt	i
Cc1ccc(O)c(NS(=O)(=O)c2cccc3nsnc23)c1	?	?	i	45µM	?	i[2.33 µM]
O=C(O)c1cc(O)c2c(c1)[O][Bi][O]2	nt	nt	nt	nt	nt	1µM
COc1ccccc1NC(NC(=O)c1ccco1)C(=O)c1ccccc1 (stereo unspecified)	i	i	i	nt	i	i
CN(C)c1ccc(N/C=C/C(=O)c2ccc(F)cc2)cc1	i	?	nt	?	i	2.5µM
SMILES	PLK1 PBD block	JMJD2A Tudor	ALOX12 inh	BAZ2B inh	HP1b chromo inh	G9a block
Cc1ccc(OCCN2CCN(CC(O)Cn3c4ccccc4c4ccccc43)CC2)cc1 (stereo unspecified)	nt	nt	?	20µM	nt	8.91µM
COC(=O)CSC1=NS(=O)(=O)c2ccccc21	2.99µM	15.8µM	nt	i	i	1.41µM
Cc1nnc(N/N=C/c2ccco2)n1N	i	25µM	?	i	i	i
COc1ccc(-c2ccc3ncc(Nc4ccccc4F)n3n2)cc1OC	nt	nt	i	nt	nt	nt
Cc1cccc(N2C(=O)c3cccc4c(N)ccc(c34)C2=O)c1	3.8µM	i	i	i	i	nt
CCCN1C(=O)/C(=C/c2ccc(N3CCCC3)c(C)c2)NC1=S	i	35µM	i	35µM	?	i[0.0925 µM]
O=C(Oc1ccc(C(=S)N2CCOCC2)cc1)c1ccccc1[N+](=O)[O-]	i	i	i	i	i	nt
CSc1ccccc1NC(=O)Cn1nc([N+](=O)[O-])cc1C	?	i	i	i	i	28µM
CCc1ccc(CN(C)CC(O)COc2cccc3ccccc23)cc1 (stereo unspecified)	i	2.5µM	?	i	?	22µM
CCCC1(C)C(C#N)(C#N)C1(C#N)C#N	nt	nt	nt	nt	nt	8.91µM
O=C(COC(=O)C1Cc2ccccc2CN1C(=O)c1ccccc1)Nc1ccc(SC(F)F)cc1 (stereo unspecified)	i	i	i	i	?	79µM
O=C(NCC(c1cccs1)N1CCOCC1)c1ccc([N+](=O)[O-])cc1 (stereo unspecified)	i	i	i	i	i	i
Cc1ccc(C)c(NC(=S)N2CCN(c3ccccn3)CC2)c1	i	i	i	i	i	nt
Cc1oc2ccc(NS(=O)(=O)c3cccc4cccnc34)cc2c1C(=O)OC(C)C	i	i	i	i	i	i
CCn1c(-c2csc(C(C)C)c2)n[nH]c1=S	i	10µM	?	i	?	1.6µM
c1ccc2cc(Nc3ccc4ccccc4c3)ccc2c1	nt	nt	i	nt	nt	nt
O=C(NCc1c[nH]c2ncccc12)c1ccc(C(F)(F)F)cc1	nt	nt	i	nt	nt	nt
Cc1ccc(Cn2c(C3CCN(C(=O)c4ccc(C#N)cc4)CC3)n[nH]c2=O)cc1	nt	nt	6.3µM	nt	nt	nt
CCCNC(=O)c1cccc(NC(=O)C(C)C)c1	i	i	i	i	i	i
O=C(c1nnc(CNc2ccc(F)cc2)n1-c1ccccc1)N1CCC[C@@H]1C(c1ccccc1)c1ccccc1	nt	nt	i	nt	nt	nt
O=C(CSc1ncnc2c1nnn2Cc1ccccc1)NC1CCCC1	i	i	i	i	i	i
CC(C)(C)C1CCc2c(sc(NC(=O)c3noc4c3CCCC4)c2C#N)C1 (stereo unspecified)	nt	i	?	i	i	7.1µM
O=C1NC(=Nc2ccc(Cl)cc2)/C(=C/c2ccco2)S1	i	11µM	25µM	50µM	i	3.2µM
Cc1cc(C)nc(Nc2nc(C)c3ccccc3n2)n1	nt	nt	i	nt	nt	nt
COc1ccc(C)cc1NC(=O)CSCc1cc(=O)n2c(C)csc2n1	i	i	i	79µM	i	i

Bioassay records as filed in PubChem.
